Results reported in the supplement of paper PMC3334620.
Over roughly 33,000 sequences, “E-score (-0.5 to 0.5)” has its median near -0.016; the highest 2% begin near 0.32. The full list was thinned out, with the highest values kept by preference.

The sequences below were run against T1, Stp1 (UniProt B3LFK1) (assay: PBM E-score (8-mer binding enrichment) (E-score (-0.5 to 0.5)); higher = stronger / more preferred TF binding). Conditions: protein concentration: 200 nM; construct: GST-full length.
T1 sequence: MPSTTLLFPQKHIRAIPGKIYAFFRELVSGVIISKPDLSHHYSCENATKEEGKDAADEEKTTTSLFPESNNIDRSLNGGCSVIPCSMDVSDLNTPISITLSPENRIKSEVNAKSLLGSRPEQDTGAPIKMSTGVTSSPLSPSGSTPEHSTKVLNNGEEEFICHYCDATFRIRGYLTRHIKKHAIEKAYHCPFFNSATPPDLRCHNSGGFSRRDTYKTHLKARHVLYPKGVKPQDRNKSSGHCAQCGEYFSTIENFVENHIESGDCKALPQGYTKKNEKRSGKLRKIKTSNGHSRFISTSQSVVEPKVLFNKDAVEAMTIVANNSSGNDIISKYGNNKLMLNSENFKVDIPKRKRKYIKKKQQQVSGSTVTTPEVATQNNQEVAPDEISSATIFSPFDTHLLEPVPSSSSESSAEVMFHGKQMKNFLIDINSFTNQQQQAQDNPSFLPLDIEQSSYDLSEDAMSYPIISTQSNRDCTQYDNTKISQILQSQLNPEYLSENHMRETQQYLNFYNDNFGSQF
Method in brief: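 PURExpress in vitro transcription/translation supplied GST-tagged yeast transcription factors, either full-length or DNA-binding domain. Applied at about 100-200 nM to universal all-10-mer Agilent arrays double-stranded by primer extension, the bound protein was detected with fluorescent anti-GST. E-scores, modified Wilcoxon-Mann-Whitney statistics, were given by the Universal PBM Analysis Suite to ungapped eight-base words pooled with their reverse complements after masliner normalisation.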

Sequence | PBM E-score
CAGAGCTG | -0.147
CTGCATTC | -0.111
GTGGTCTA | -0.307
GCGTGCCC | 0.0203
CGGTGCAG | -0.0834
CCTTAACC | -0.221
AGTCTGGC | -0.207
ATGCCGGG | -0.0642
CTACGGAA | 0.0958
GTATACCA | 0.0622
CTGCCCCC | -0.327
CGGCATGC | 0.338
CCCATGCC | -0.0109
GGTATCCA | 0.0649
AGGACCAT | -0.113
ACCGTCGC | 0.0157
CTAAGTAG | 0.0172
GATCTTCA | -0.025
AAACGCCG | 0.428
AGCCGTAT | 0.435
ACCGTGCA | -0.0437
TGGCGCCA | 0.26

Sequence | PBM E-score
CGCAAGTC | -0.309
CAACGGCC | 0.173
CGGCGTAA | 0.39
AAGGCGAC | 0.224
AACGGCGA | 0.452
GCGGCACC | 0.477
CATAGACA | 0.0911
TCCGTCCA | -0.122
AAGGCGGT | 0.105
CCTTGCGC | 0.138
CGCGCGAG | 0.239
GCAATGGC | -0.116
GCAAGGCC | 0.151
AGCCTCGG | -0.0283
CCATCCAA | 0.0222
TCAAAGAA | -0.0561
ATCCTGCA | -0.159
CAGGGCAA | 0.0617
CCCGTGGC | 0.046
CAGCTAAG | -0.153
ACGGCGCT | 0.481
ATGGCGGC | 0.158

Sequence | PBM E-score
CATTCTCG | 0.128
ACCTATCG | 0.0549
ATACTCGC | -0.0916
CAGTAGAG | -0.155
CAACGGAG | -0.0687
ATGCCGGA | 0.0395
ACGCACGC | 0.265
GCCGTCCA | 0.364
CCGTTCTA | 0.237
CCTACGGC | 0.39
AGCTGCGA | -0.129
CAGTACGC | -0.111
AGCGGCCG | 0.285
CCACGCCG | 0.34
CGGCGAGA | 0.325
AATTTGGG | -0.0818
ACCCCGCT | -0.174
CAACGCAC | 0.0556
CTGCCTCA | -0.0442
ATGCGGCG | 0.485
GTCGGCAA | 0.0611
CCGCGTAG | 0.25

Sequence | PBM E-score
ATTGGTGA | -0.0777
ATGAGGCG | 0.35
ATCGCGGC | 0.238
ATGGCATA | 0.226
AATGCACT | 0.109
AGACCAAT | -0.0691
ACCTCGTA | -0.0684
ACCGGCAG | -0.121
CCTGCGGA | 0.0839
GAGGGTAA | -0.0792
ACTATTCC | 0.0191
CGCCTCGC | 0.394
GAAAGGAC | 0.0713
CACGCCGA | 0.0798
ATACGGCC | 0.406
CACAAGCA | -0.0847
CGCGCCGA | 0.362
CCGCCGAG | 0.083
CTGTGCGA | -0.0295
GCGCCTTA | 0.399
